Among the data in ChEMBL document CHEMBL3988442, “University of Dundee, Small-Polar-MMV Screening Library” (2021) are Percent Effect values, retold here.

For some of these results: Results with a measured potency or affinity are listed apart.

Common to all, as to parameters: scale not given: direction of the effect not stated beside the values
The target of test [1] is Protein translocase subunit SecA (Escherichia coli (strain K12)) (UniProt P10408). The experiment in a line: Assay to Identify E. coli SecA ATPase Inhibitors. It counts as functional. The settings on record: 30 µM.
Sequence of Protein translocase subunit SecA (Escherichia coli (strain K12)) (P10408 whole entry): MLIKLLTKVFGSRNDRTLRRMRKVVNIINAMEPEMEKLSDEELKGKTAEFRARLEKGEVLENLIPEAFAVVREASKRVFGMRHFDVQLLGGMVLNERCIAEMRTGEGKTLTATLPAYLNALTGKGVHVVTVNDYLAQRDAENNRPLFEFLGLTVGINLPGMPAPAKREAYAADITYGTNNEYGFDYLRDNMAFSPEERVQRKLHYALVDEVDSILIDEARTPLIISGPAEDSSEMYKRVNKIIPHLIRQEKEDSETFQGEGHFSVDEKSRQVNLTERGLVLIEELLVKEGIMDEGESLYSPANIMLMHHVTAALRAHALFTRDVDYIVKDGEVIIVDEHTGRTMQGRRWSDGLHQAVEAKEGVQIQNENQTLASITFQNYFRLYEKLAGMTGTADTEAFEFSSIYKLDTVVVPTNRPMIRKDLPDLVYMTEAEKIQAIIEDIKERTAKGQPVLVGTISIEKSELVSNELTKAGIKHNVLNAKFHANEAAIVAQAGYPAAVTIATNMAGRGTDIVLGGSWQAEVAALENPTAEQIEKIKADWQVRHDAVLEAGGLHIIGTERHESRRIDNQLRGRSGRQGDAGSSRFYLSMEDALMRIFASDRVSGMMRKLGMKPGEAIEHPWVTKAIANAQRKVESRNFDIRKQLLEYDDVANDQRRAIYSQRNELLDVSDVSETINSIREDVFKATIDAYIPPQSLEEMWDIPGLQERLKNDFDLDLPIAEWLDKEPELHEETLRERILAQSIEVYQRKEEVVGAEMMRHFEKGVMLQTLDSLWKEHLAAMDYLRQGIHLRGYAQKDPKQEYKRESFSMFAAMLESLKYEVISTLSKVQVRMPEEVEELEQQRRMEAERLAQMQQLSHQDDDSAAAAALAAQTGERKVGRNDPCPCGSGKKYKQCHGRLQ
Test [2] addresses T1, Ubiquitin-activating enzyme e1, putative (Leishmania donovani (strain BPK282A1)) (UniProt E9BSI1).
T1 sequence (whole entry): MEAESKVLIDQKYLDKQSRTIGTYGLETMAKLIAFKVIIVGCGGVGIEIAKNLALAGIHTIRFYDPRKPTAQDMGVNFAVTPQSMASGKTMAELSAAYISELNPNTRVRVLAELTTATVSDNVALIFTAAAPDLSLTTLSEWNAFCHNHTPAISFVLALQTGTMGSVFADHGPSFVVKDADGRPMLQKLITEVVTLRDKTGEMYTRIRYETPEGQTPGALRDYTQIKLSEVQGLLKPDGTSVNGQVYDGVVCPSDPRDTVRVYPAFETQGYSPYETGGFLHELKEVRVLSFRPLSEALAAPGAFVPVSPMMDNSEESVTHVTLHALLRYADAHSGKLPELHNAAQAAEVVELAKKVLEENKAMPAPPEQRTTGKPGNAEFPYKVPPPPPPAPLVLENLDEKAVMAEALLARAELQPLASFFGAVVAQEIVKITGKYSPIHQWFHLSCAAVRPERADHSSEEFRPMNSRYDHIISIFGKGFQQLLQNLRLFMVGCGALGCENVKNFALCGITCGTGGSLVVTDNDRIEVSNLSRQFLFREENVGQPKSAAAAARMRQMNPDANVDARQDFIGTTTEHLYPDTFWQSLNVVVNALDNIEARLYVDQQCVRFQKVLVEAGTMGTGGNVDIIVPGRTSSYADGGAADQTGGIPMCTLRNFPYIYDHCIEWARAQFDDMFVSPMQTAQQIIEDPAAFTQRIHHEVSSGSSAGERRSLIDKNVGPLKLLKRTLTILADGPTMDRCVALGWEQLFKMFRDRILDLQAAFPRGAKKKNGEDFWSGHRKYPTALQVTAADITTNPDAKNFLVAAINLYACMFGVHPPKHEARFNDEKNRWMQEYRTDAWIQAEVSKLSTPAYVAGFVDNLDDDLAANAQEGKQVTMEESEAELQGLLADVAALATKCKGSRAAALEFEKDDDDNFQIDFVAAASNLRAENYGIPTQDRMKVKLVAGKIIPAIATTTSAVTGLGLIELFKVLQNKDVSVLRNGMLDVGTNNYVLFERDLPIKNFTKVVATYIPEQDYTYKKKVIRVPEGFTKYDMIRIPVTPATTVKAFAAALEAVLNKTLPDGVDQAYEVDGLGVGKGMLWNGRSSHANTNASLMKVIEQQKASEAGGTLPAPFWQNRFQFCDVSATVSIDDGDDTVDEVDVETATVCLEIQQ
In words: Leishmania donovani Ubiquitin Activating Enzyme (LdE1). It counts as functional. The settings on record: 30 µM.

For test [3], the target named is AMP-activated protein kinase, AMPK (Homo sapiens) (UniProt P54646+O43741+P54619+Q9UGJ0+Q9Y478+Q13131+Q9UGI9). In words: AMP-dependent Kinase enzyme assay. An in vitro enzyme assay that detects ADP turnover that is directly proportional to AMPK activity. This uses naive AMPK that is activated during the assay with MK-8722. It counts as functional. The settings on record: 30 µM.

The target of test [4] is Sialic acid-binding Ig-like lectin 9 (Homo sapiens) (UniProt Q9Y336). In words: Hs-Siglec9 ALPHAscreen SOP 20170721. As to conditions: 10 µM. Background: Alpha assays give light when donor and acceptor beads are brought close together.
Sequence of Sialic acid-binding Ig-like lectin 9 (Homo sapiens) (Q9Y336 whole entry): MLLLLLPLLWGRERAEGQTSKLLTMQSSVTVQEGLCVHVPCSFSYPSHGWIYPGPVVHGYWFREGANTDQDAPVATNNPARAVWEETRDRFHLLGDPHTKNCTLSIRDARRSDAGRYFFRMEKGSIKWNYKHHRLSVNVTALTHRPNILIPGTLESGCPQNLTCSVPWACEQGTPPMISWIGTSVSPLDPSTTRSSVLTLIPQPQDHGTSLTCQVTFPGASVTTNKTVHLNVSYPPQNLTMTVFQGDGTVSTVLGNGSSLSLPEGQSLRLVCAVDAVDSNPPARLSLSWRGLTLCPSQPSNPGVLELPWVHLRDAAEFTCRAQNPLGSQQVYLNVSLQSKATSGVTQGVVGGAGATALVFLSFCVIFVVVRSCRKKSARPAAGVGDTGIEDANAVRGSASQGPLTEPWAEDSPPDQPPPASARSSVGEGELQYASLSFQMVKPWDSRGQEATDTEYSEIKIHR
In the next test the test system is Trypanosoma cruzi. In words: Trypanosoma cruzi phosphomannomutase and mannose-1-phosphate guanylyltransferase assay. The test is classed as functional. As to conditions: 10 µM.
The target of test [5] is T2, Arginase-2, mitochondrial (Homo sapiens) (UniProt P78540).
T2 sequence (whole entry): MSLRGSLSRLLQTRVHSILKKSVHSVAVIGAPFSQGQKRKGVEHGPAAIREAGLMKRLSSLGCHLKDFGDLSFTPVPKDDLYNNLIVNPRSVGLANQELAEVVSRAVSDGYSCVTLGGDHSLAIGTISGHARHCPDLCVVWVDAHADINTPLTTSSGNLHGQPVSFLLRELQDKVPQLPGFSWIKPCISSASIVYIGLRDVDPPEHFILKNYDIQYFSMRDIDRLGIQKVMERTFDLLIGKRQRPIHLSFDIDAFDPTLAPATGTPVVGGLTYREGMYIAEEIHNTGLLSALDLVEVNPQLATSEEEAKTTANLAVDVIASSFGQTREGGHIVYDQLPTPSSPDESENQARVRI
The experiment in a line: in vitro enzyme assay to detect the production of urea directly proportional to the activity of Arginase II. Note: in the data most compounds retested in dose-response had high values. The test is classed as functional. As to conditions: 33.3 µM.

Test [6] deals with T3, Proteasome subunit beta (Trypanosoma cruzi) (UniProt O96673).
T3 sequence (whole entry): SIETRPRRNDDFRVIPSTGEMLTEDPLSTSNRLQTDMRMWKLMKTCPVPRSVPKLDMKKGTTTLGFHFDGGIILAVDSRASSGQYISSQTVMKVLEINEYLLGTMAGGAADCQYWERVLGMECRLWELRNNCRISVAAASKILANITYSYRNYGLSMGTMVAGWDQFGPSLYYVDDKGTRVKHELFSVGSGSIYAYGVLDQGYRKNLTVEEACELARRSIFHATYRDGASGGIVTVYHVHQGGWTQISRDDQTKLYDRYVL
In words: Trypanosoma cruzi proteasome chymotrypsin-like activity (TcProtChymo) assay. Note: in the data most compounds retested in dose-response had high values. The test is classed as functional. As to conditions: 9.37 µM.

Another test is filed under the species Homo sapiens. In words: To identify inhibition of the IFN signalling (Jak-Stat) pathway via expression of an eGFP reporter gene under the control of an IFN-stimulated response element (ISRE) containing MxA promoter. It counts as functional. The settings on record: 30 µM. In general terms: A reporter such as luciferase makes a cellular process visible.
Test [7] has as its target T4, Tyrosyl-tRNA synthetase, putative (Trypanosoma cruzi (strain CL Brener)) (UniProt Q4DSP6).
T4 sequence (whole entry): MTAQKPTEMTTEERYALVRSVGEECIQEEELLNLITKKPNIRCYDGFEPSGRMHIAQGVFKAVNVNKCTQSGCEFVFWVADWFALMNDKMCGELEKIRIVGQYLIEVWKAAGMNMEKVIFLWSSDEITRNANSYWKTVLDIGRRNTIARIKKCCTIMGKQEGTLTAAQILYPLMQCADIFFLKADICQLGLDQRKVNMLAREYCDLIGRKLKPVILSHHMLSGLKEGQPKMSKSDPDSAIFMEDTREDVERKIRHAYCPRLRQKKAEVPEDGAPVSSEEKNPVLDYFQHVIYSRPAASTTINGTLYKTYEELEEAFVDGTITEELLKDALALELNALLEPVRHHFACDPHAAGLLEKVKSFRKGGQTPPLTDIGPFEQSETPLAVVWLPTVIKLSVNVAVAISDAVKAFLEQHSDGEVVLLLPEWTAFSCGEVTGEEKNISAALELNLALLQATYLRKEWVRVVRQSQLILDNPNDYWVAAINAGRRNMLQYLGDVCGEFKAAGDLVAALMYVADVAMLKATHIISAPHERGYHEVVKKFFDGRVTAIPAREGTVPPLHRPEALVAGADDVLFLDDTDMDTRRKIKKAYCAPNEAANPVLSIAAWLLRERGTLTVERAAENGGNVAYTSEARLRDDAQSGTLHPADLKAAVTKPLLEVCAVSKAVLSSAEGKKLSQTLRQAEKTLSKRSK
In words: Trypanosoma cruzi tyrosyl tRNA synthetase (TcYRS) _High Tyrosine SOP. Note: in the data most compounds retested in dose-response had high values. The test is classed as functional. As to conditions: 30 µM.

In test [8] the target is T4, Tyrosyl-tRNA synthetase, putative (Trypanosoma cruzi (strain CL Brener)). The experiment in a line: Trypanosoma cruzi tyrosyl tRNA synthetase (TcYRS) SOP. The test is classed as functional. The settings on record: 30 µM.
Test [9] has as its target Chromo domain-containing protein 1 (Saccharomyces cerevisiae (strain ATCC 204508 / S288c) (Baker's yeast)) (UniProt P32657). In words: ScCHD-1 Enzyme Inhibition Assay. Note: in the data most compounds retested in dose-response had high values. The settings on record: 30 µM. It counts as functional.

Sequence of Chromo domain-containing protein 1 (Saccharomyces cerevisiae (strain ATCC 204508 / S288c) (Baker's yeast)) (P32657 whole entry, the tested form may be a part): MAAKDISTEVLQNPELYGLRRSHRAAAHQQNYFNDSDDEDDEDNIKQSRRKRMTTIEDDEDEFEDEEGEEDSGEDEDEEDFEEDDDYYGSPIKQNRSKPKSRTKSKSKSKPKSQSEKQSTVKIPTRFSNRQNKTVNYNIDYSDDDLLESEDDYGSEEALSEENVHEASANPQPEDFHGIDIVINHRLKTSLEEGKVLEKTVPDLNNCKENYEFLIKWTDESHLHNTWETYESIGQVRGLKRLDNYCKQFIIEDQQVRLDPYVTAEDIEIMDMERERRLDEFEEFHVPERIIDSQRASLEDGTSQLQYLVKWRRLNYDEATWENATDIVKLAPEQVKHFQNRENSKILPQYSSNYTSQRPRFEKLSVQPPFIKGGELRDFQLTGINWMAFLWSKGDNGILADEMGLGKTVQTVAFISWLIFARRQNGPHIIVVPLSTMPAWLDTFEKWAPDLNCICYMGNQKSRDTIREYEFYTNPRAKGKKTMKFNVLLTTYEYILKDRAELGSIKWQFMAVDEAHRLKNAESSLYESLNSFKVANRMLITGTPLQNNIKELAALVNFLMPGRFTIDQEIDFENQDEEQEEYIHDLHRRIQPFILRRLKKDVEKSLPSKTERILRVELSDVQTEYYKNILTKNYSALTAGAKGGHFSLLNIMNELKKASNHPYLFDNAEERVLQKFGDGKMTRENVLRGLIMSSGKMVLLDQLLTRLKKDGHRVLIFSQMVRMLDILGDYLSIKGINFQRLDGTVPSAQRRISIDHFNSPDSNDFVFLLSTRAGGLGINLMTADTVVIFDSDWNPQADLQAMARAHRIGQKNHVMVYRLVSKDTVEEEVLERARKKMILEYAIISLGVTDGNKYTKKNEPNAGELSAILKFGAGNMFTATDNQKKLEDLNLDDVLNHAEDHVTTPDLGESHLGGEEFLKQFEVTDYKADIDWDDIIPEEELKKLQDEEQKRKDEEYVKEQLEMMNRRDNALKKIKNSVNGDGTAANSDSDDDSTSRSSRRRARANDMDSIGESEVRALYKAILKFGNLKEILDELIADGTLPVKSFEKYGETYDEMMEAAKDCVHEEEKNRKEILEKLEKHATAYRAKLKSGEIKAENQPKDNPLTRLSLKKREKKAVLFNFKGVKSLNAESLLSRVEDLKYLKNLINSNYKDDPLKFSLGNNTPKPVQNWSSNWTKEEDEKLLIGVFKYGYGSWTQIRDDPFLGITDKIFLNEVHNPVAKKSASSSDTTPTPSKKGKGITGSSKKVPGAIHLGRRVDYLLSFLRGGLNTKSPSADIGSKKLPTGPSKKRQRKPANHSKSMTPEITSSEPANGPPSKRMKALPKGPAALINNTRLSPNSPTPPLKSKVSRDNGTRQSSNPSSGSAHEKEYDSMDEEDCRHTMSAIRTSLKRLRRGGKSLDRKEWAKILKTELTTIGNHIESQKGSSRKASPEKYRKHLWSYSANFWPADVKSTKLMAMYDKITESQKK

Take `CC(C)C(=O)N1CCN(Cc2cc(-c3ccncc3)nn2C)CC1`: the Percent Effect in [1] was -5.03%; in test [2], 12.2%; in test [3], -0.905%; in test [4], 1.54%; with Trypanosoma cruzi, 3.75%; in test [5], -3.48%. Further, the Percent Effect is 8.89% in [6]; 0.905% in the test filed under Homo sapiens; -5.38% in test [7]; 11.7% in test [8]; -13.7% in test [9].

Turning to `O=C(CCN1C(=O)CCC1=O)Nc1cnn(-c2ccccc2Cl)c1`, the Percent Effect in test [1] is -6.27%; in test [2], 10.8%; in [3], 6.39%; in test [4], 1.29%; in the test on Trypanosoma cruzi, -7.52%; in test [5] it was -0.185%. Further, the Percent Effect in test [6] was 5.92%; in the test filed under Homo sapiens it was 20.3%; in test [7], 4.95%; in test [8], 6.1%; in test [9] it was 4.56%.

Regarding `CCOC1CCCN(C(=O)NCCc2ccn(-c3ccccc3)n2)C1` (stereo unspecified), the Percent Effect in [1] was -2.03%; in test [2], 20.8%; in test [3] it was -1.06%; in test [4], -7.16%; in the test on Trypanosoma cruzi, -0.49%; in test [5], -2.74%. In addition, the Percent Effect was 12.1% in [6]; 0.938% in the test filed under Homo sapiens; 5.71% in test [7]; 18.8% in [8]; -17.1% in [9].

For `Cc1ccc(CN2CCCC3(COCCN(Cc4c[nH]nn4)C3)C2)o1` (stereo unspecified), the Percent Effect was -2.92% in test [1]; 2.67% in [2]; 3.3% in test [3]; 8.61% in test [4]; 0.965% in the test on Trypanosoma cruzi; -22.8% in [5]. Moreover, the Percent Effect is 0.855% in [6]; 4.18% in the test listed under Homo sapiens; 7.29% in test [7]; 10% in [8]; -3.22% in test [9].

Turning to `CC(C)(C)OC(=O)CNC(=O)CCc1nnc(-c2ccsc2)o1`, the Percent Effect in test [1] was -5.71%; in test [2], 5.2%; in test [3] it was 2.21%; in test [4], 5.6%; in the test on Trypanosoma cruzi, -0.688%; in test [5], 24.8%. Besides, the Percent Effect in test [6] is 16.1%; in the test listed under Homo sapiens it was 6.67%; in test [7], 3.23%; in test [8] it was 3.7%; in test [9], -0.78%.

Regarding `CN(Cc1cccc(F)c1)C(=O)CN1CCCCC1Cn1cncn1` (stereo unspecified), the Percent Effect was -1.08% in test [1]; -2.6% in test [2]; -0.897% in test [3]; 5.97% in test [4]; 1.08% in the test on Trypanosoma cruzi; -4.14% in [5]. Also, the Percent Effect in test [6] was 9.32%; in the test listed under Homo sapiens, -1.75%; in test [7], 4.3%; in [8], -1.24%; in test [9], -0.771%.

As for `COCc1nc2cc(NCc3ccncc3)ccc2o1`, the Percent Effect was 6.12% in test [1]; 54% in test [2]; -108% in test [3]; -0.763% in test [4]; -1.76% in the test with Trypanosoma cruzi; 9.58% in test [5]. Also, the Percent Effect was 13.4% in [6]; -8.66% in the test filed under Homo sapiens; 4.95% in [7]; -1.22% in test [8]; 2.52% in test [9].

As to `Cc1nn(-c2ccccc2)c2c1C(c1ccc(C(=O)O)cc1)CC(=O)N2` (stereo unspecified), the Percent Effect was -4.78% in test [1]; 10.7% in test [2]; -3.15% in test [3]; 13.8% in test [4]; 6.33% with Trypanosoma cruzi; 2.6% in test [5]. The Percent Effect in test [6] is 7.85%; in the test filed under Homo sapiens, 11.5%; in test [7], 3.83%; in test [8], 6.17%; in [9] it was -14.9%.

As to `CCN(C)S(=O)(=O)N(CC)Cc1ccc2c(c1)OCO2`, the Percent Effect in test [1] is -5.09%; in test [2] it was 15.6%; in [3], 0.454%; in test [4] it was 4.35%; in the test with Trypanosoma cruzi, -4.49%; in test [5], 1.42%. Moreover, the Percent Effect in test [6] is 8.11%; in the test listed under Homo sapiens, 11.3%; in test [7] it was 4.85%; in [8], 19.5%; in test [9], -8.91%.

On to `O=C1CCC2(CCCN(C(=O)c3cscn3)C2)CN1CCc1c[nH]cn1` (stereo unspecified), for which the Percent Effect is -3.15% in test [1]; 7.79% in test [2]; -3.24% in test [3]; 13.5% in [4]; 6.98% in the test on Trypanosoma cruzi; -9.65% in test [5]. Moreover, the Percent Effect is 15.1% in test [6]; -31.6% in the test listed under Homo sapiens; 5.38% in test [7]; 13.6% in test [8]; -5.62% in [9].

`CN(C)C(=O)COCc1cncc2c1CCN(Cc1nccn1C)C2`: the Percent Effect in [1] is -2.93%; in test [2] it was 7.79%; in test [3], 3.61%; in [4], 17.4%; in the test on Trypanosoma cruzi it was 7.18%; in test [5], -106%. Further, the Percent Effect in test [6] was 3%; in the test listed under Homo sapiens, 20.9%; in test [7], 6.45%; in [8] it was 13.6%; in test [9], 0.222%.
